Read-out in assay [1]: solute carrier (SLC22A1), SLC22A1 (gene 6580)
Put plainly: LTEA_HepaRG_SLC22A1: Life Technologies and Expression Analysis (LTEA) Assay for solute carrier (SLC22A1) using HepaRG (AID 2283524). The settings on record: mRNA level, 48 h; actives raise or lower the signal. Summed up:
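Transcript level of SLC22A1 quantified by qRT-PCR (normalized to three housekeeping genes) after 48 h chemical exposure of HepaRG cells, eight concentrations up to 100 µM, half-log steps, 0.5% DMSO vehicle. Gain or loss relative to DMSO fitted bidirectionally.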

Read-out in assay [2]: Pyruvate Dehydrogenase Kinase 4 (PDK4), PDK4 (gene 5166)
Put plainly: LTEA_HepaRG_PDK4: Life Technologies and Expression Analysis (LTEA) Assay for Pyruvate Dehydrogenase Kinase 4 (PDK4) using HepaRG (AID 2283525). The settings on record: mRNA level, 48 h; actives raise or lower the signal. Summed up: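 Readout is qRT-PCR of PDK4 transcript, normalized to three housekeeping genes, with bidirectional fitting against 0.5% DMSO vehicle. Differentiated HepaRG cells were treated 48 h in serum-free induction medium, duplicate wells, eight-point half-log series topping at 100 uM.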

Read-out in assay [3]: NAD(P)H dehydrogenase [quinone] 1 (NQO1), NQO1 (gene 1728)
Put plainly: LTEA_HepaRG_NQO1: Life Technologies and Expression Analysis (LTEA) Assay for NAD(P)H dehydrogenase [quinone] 1 (NQO1) using HepaRG (AID 2283526). The settings on record: mRNA level, 48 h; actives raise or lower the signal. In outline: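 In this assay, gene expression is read by qRT-PCR after 48 h exposure of HepaRG cells to eight concentrations (max 100 uM, half-log) in 0.5% DMSO. Each chemical runs in duplicate, and activity is scored relative to vehicle.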

Read-out in assay [4]: Nuclear factor erythroid 2-related factor 2 (Homo sapiens) (UniProt Q16236)
Put plainly: LTEA_HepaRG_NFE2L2: Life Technologies and Expression Analysis (LTEA) Assay for Nuclear factor erythroid 2-related factor 2 (NFE2L2) Transcription Factor using HepaRG (AID 2283527).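 Also: TaqMan qRT-PCR transcript level normalised to ACTB GAPDH and POLR2A housekeeping genes.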 The following applies: mRNA level, 48 h; actives raise or lower the signal. In outline:
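NFE2L2 transcript level was read by qRT-PCR (housekeeping ACTB/GAPDH/POLR2A normalisation) after 48 h chemical treatment of HepaRG in serum-free induction medium. Duplicate 8-point half-log curves, top 100 uM, 0.5% DMSO vehicle; up- or down-regulation fitted against vehicle.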

Read-out in assay [5]: Signal transducer and activator of transcription 3 (Homo sapiens) (UniProt P40763)
Put plainly: LTEA_HepaRG_STAT3: Life Technologies and Expression Analysis (LTEA) Assay for Signal transducer and activator of transcription (STAT3) using HepaRG (AID 2283529). The settings on record: mRNA level, 48 h; actives raise or lower the signal. In outline:
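STAT3 transcript quantified by qRT-PCR against three housekeeping genes (ACTB, GAPDH, POLR2A), fitted both directions relative to DMSO. HepaRG cultures exposed 48 h to eight half-log concentrations, top 100 uM, 0.5% DMSO, serum-free induction medium.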

Read-out in assay [6]: solute carrier (SLCO1B1), SLCO1B1 (gene 10599)
Put plainly: LTEA_HepaRG_SLCO1B1: Life Technologies and Expression Analysis (LTEA) Assay for solute carrier (SLCO1B1) using HepaRG (AID 2283530). The settings on record: mRNA level, 48 h; actives raise or lower the signal. Summed up:
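Differentiated human HepaRG cells, plated 48 h, switched to serum-free induction medium and exposed in duplicate for 48 h to 8 half-log concentrations (top 100 uM) in 0.5% DMSO. SLCO1B1 mRNA by TaqMan qRT-PCR, normalized to ACTB/GAPDH/POLR2A.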

Read-out in assay [7]: sulfotransferase 2A1 (SULT2A1), SULT2A1 (gene 6822)
Put plainly: LTEA_HepaRG_SULT2A1: Life Technologies and Expression Analysis (LTEA) Assay for sulfotransferase 2A1 (SULT2A1) using HepaRG (AID 2283531). The following applies: mRNA level, 48 h; actives raise or lower the signal. Summed up: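 Differentiated human HepaRG cells in serum-free induction medium were exposed for 48 h to eight half-log concentrations (top 100 uM, 0.5% DMSO). SULT2A1 mRNA was measured by qRT-PCR, normalized to ACTB, GAPDH and POLR2A, and fitted bidirectionally against DMSO.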

Read-out in assay [8]: Transforming Growth Factor (TGFA), TGFA (gene 7039)
Put plainly: LTEA_HepaRG_TGFA: Life Technologies and Expression Analysis (LTEA) Assay for Transforming Growth Factor (TGFA) using HepaRG (AID 2283532). The settings on record: mRNA level, 48 h; actives raise or lower the signal. Summed up: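 TGFA transcript quantified by qRT-PCR (Fluidigm arrays) against three housekeeping genes, after 48 hours chemical treatment of HepaRG cells. Top concentration 100 uM with half-log dilutions, 8 points, duplicates, 0.5% DMSO.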

Read-out in assay [9]: Transforming Growth Factor (TGFB1), TGFB1 (gene 7040)
Put plainly: LTEA_HepaRG_TGFB1: Life Technologies and Expression Analysis (LTEA) Assay for Transforming Growth Factor (TGFB1) Transporter using HepaRG (AID 2283533). The settings on record: mRNA level, 48 h; actives raise or lower the signal. Summed up:
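Differentiated human HepaRG cells in serum-free induction medium were exposed in duplicate for 48 h to eight concentrations (top 100 uM, half-log steps, 0.5% DMSO). TGFB1 mRNA was quantified by qRT-PCR, normalized to ACTB, GAPDH, POLR2A, and fitted bidirectionally against DMSO.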

Read-out in assay [10]: TIMP1, TIMP1 (gene 7076)
Put plainly: LTEA_HepaRG_TIMP1: Life Technologies and Expression Analysis (LTEA) Assay for TIMP1 using HepaRG (AID 2283534). The settings on record: mRNA level, 48 h; actives raise or lower the signal. Summed up: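 Differentiated human HepaRG cells in serum-free induction medium were exposed 48 h to chemicals (8 half-log concentrations, top 100 uM, 0.5% DMSO). TIMP1 mRNA was quantified by TaqMan qRT-PCR, normalized to ACTB/GAPDH/POLR2A; bidirectional fit versus DMSO.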

Read-out in assay [11]: Tumor necrosis factor receptor 1 (TNFRSF1A), TNFRSF1A (gene 7132)
Put plainly: LTEA_HepaRG_TNFRSF1A: Life Technologies and Expression Analysis (LTEA) Assay for Tumor necrosis factor receptor 1 (TNFRSF1A) using HepaRG (AID 2283535). The following applies: mRNA level, 48 h; actives raise or lower the signal. In outline:
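Differentiated human HepaRG cells were exposed in duplicate for 48 h in serum-free induction medium to eight concentrations (top 100 uM, half-log steps, 0.5% DMSO). TNFRSF1A mRNA was quantified by qRT-PCR, normalized to ACTB, GAPDH and POLR2A, then fitted bidirectionally against DMSO.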

Read-out in assay [12]: Thyroid Hormone Responsive (THRSP), THRSP (gene 7069)
Put plainly: LTEA_HepaRG_THRSP: Life Technologies and Expression Analysis (LTEA) Assay for Thyroid Hormone Responsive (THRSP) using HepaRG (AID 2283536). The following applies: mRNA level, 48 h; actives raise or lower the signal. Summed up: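 THRSP transcript quantified by Fluidigm qRT-PCR against three housekeeping genes after 48 h chemical exposure of HepaRG cells in serum-free induction medium; eight-point half-log series, top 100 uM, 0.5% DMSO vehicle, duplicate wells.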

Read-out in assay [13]: Cellular tumor antigen p53 (Homo sapiens) (UniProt P04637)
Put plainly: LTEA_HepaRG_TP53: Life Technologies and Expression Analysis (LTEA) Assay for Tumor Protein P53 (TP53) using HepaRG (AID 2283537). The following applies: mRNA level, 48 h; actives raise or lower the signal. In outline:
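Differentiated HepaRG cells in serum-free induction medium exposed 48 h in duplicate to 8 half-log concentrations, top 100 uM, 0.5% DMSO. TP53 mRNA by TaqMan qRT-PCR (Fluidigm), normalized to ACTB, GAPDH, POLR2A; fitted bidirectionally versus DMSO.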

Read-out in assay [14]: UDP glucuronosyltransferase (UGT1A1), UGT1A1 (gene 54658)
Put plainly: LTEA_HepaRG_UGT1A1: Life Technologies and Expression Analysis (LTEA) Assay for UDP glucuronosyltransferase (UGT1A1) using HepaRG (AID 2283538). The settings on record: mRNA level, 48 h; actives raise or lower the signal. Summed up: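 mRNA induction or loss of UGT1A1, by TaqMan qRT-PCR, in duplicate HepaRG wells after 48 h exposure to half-log dilutions topping at 100 uM; DMSO (0.5%) served as baseline.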

Read-out in assay [15]: UDP glucuronosyltransferase (UGT1A6), UGT1A6 (gene 54578)
Put plainly: LTEA_HepaRG_UGT1A6: Life Technologies and Expression Analysis (LTEA) Assay for UDP glucuronosyltransferase (UGT1A6) using HepaRG (AID 2283539). The following applies: mRNA level, 48 h; actives raise or lower the signal. In outline: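 Human HepaRG cells were dosed for 48 h in serum-free induction medium with 0.5% DMSO vehicle, eight-point half-log series from 100 uM, in duplicate. UGT1A6 mRNA was measured by qRT-PCR, normalized to ACTB, GAPDH, POLR2A, and fitted bidirectionally against DMSO.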

Read-out in assay [16]: X-box binding protein 1 (XBP1), XBP1 (gene 7494)
Put plainly: LTEA_HepaRG_XBP1: Life Technologies and Expression Analysis (LTEA) Assay for X-box binding protein 1 (XBP1) using HepaRG (AID 2283540). The settings on record: mRNA level, 48 h; actives raise or lower the signal. In outline: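 Differentiated human HepaRG cells in serum-free induction medium were exposed in duplicate for 48 h to eight half-log concentrations up to 100 uM in 0.5% DMSO. XBP1 mRNA was quantified by qRT-PCR, normalised to ACTB, GAPDH and POLR2A, with bidirectional fitting against DMSO.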

A short description of assay [17]: LTEA_HepaRG_LDH_cytotoxicity: Cytotoxicity Assessment in the Life Technologies and Expression Analysis (LTEA) Assay (AID 2283563; active = hit-call score of the fitted dose curve at least 0.9, where 1 is the maximum;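 as to AC50: LDH activity released into spent culture medium as a marker of cell death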). In outline: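 Differentiated human HepaRG cells, plated 48 h beforehand, were switched to serum-free induction medium and exposed for 48 h to eight half-log concentrations (top 100 uM) in 0.5% DMSO. LDH was measured in spent medium; activity was fitted relative to DMSO vehicle.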

Assay [18] can be described thus: TOX21_p53_BLA_p2_viability: Viability Assessment in the Tox21 HCT-116 p53 Agonism Beta-lactamase Assay, Phase 2 (AID 2283591; active = hit-call score of the fitted dose curve at least 0.9, where 1 is the maximum;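 also: compound exposure lasted 16 h at 37 °C; actives lower the ATP signal meaning cytotoxicity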). In outline: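 Cytotoxicity readout: CellTiter-Glo ATP luminescence, 30 min at room temperature, after the beta-lactamase read. Cells were HCT116 exposed 16 h at 37C to compounds pin-transferred at 217-fold dilution from DMSO stocks.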
Assay [19] is described as follows: ATG_XTT_Cytotoxicity: Cytotoxicity Assessment in the Attagene TRANS-FACTORIAL HepG2 Assay (AID 2283584; active = hit-call score of the fitted dose curve at least 0.9, where 1 is the maximum). In outline: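 HepG2 human liver cells, transiently transfected with multiple GAL4-UAS reporter units, were dosed and read at 24 h by XTT as cell number. Loss of signal was fitted relative to DMSO negative control baseline.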

This is an account of results in PubChem BioAssay (EPA / NIEHS).

SMILES strings stand for the structures. Records with an inconclusive call do not appear. Activity calls are given as the source filed them. The calls were made as follows, unless noted: active = hit-call score of the fitted dose curve at least 0.9, where 1 is the maximum; inactive = score below 0.9.

Chain of Nuclear factor erythroid 2-related factor 2 (Homo sapiens) (Q16236 whole entry, looked up): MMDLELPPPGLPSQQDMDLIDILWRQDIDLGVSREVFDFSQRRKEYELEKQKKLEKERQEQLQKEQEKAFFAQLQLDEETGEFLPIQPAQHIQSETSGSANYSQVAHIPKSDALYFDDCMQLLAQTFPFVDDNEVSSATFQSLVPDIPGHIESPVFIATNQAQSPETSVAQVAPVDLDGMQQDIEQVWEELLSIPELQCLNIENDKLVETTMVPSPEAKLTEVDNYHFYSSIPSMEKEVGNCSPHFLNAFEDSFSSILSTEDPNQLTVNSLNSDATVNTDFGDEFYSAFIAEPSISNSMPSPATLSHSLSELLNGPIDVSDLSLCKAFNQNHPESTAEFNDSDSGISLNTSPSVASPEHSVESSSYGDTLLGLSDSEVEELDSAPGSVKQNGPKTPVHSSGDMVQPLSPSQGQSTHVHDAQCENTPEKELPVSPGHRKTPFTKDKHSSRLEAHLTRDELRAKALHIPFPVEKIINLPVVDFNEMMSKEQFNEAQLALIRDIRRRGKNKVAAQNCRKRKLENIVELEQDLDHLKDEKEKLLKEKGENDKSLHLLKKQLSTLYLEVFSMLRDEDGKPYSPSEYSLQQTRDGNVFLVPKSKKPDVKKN
Chain of Cellular tumor antigen p53 (Homo sapiens) (P04637 whole entry, looked up): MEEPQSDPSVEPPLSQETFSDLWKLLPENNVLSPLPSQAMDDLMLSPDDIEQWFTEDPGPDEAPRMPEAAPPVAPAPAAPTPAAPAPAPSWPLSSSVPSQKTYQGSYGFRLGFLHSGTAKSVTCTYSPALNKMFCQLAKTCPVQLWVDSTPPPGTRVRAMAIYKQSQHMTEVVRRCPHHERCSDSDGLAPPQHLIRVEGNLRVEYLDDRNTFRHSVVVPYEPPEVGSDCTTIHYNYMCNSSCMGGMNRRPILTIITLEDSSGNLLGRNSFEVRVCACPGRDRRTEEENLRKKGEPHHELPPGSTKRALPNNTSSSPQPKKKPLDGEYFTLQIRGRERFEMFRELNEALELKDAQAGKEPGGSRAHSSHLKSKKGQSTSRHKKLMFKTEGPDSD
Chain of Signal transducer and activator of transcription 3 (Homo sapiens) (P40763 whole entry, looked up): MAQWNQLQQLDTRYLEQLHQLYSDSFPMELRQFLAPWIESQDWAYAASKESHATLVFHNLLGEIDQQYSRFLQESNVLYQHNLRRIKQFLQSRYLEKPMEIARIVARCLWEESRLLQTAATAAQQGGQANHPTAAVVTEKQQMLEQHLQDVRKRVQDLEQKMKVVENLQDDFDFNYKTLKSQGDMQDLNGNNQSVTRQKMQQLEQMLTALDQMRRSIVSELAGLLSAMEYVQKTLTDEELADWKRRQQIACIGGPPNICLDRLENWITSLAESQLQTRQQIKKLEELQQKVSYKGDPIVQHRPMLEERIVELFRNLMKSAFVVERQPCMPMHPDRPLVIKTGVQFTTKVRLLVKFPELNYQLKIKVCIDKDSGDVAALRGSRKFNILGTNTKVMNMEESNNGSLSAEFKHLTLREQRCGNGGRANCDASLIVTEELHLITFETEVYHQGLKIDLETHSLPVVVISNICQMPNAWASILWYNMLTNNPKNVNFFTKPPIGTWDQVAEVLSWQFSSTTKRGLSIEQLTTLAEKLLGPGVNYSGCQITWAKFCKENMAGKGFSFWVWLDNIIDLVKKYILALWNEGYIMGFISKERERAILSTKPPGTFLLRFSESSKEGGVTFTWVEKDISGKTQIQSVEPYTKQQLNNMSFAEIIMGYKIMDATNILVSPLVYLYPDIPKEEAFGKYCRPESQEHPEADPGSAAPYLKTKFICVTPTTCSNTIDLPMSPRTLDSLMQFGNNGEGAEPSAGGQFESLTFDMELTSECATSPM

What is called AC50 is the concentration at which the activity in the assay is half-maximal. As for `CN(C)C(=O)Nc1ccc(Cl)cc1`, the call in assay [1], in assay [2], in assay [3], in assay [4], in assay [5] and in [6] was inactive. The compound was classed as inactive in assay [7], in [8], in assay [9], in [10], in assay [11] and in assay [12]. Further, the compound was called inactive in assay [13], in assay [15], in assay [16], in assay [17] and in assay [18]. The AC50 in [14] is 30.8 µM (active).

Turning to `CN(C)c1ccc(C(=O)c2ccc(N(C)C)cc2)cc1`, the AC50 is 25.8 µM (active) in assay [2] and 13.2 µM (active) in assay [14]. For the same compound, the call in assay [3], in [4], in assay [5], in assay [6], in assay [7] and in [8] was inactive. Further, the result in assay [9], in assay [10], in assay [11], in [12], in assay [13] and in assay [15] was inactive. For the same compound, the result in assay [16], in assay [17] and in assay [18] was inactive.

In the case of `Nc1ccc(N=Nc2ccccc2)cc1`, the concentration at half-maximal activity (AC50) in assay [2] was 13.4 µM (active); in assay [6], 11.4 µM (active); in assay [7], 22.4 µM (active); in [9] it was 13.1 µM (active); in assay [10], 50 µM (active); in assay [11], 23.4 µM (active). In addition, the concentration at half-maximal activity (AC50) was 11.4 µM (active) in assay [12]; 13 µM (active) in [14]; 19.8 µM (active) in [15]; 16.8 µM (active) in assay [16]; 11.9 µM (active) in assay [17]. In addition, the outcome in assay [3], in [4], in assay [5], in [8], in [13] and in assay [18] was inactive.

Regarding `O=C1CCCO1`, the outcome in [2], in assay [4], in assay [5], in assay [6], in assay [7] and in assay [8] was inactive. Moreover, the call in [10], in [12], in assay [14], in assay [16], in [17] and in assay [19] was inactive. Also, the concentration at half-maximal activity (AC50) was 50 µM (active) in assay [3], 77 µM (active) in assay [11], 50 µM (active) in [13] and 50 µM (active) in [15].
